Reference: PubChem BioAssay (NCI)
Where “and” joins values, the source holds several entries; their conditions need not be identical. Equal entries are not always repeated. This is part of a sample that, as a whole, favours compounds with a hit. Of some 79,000 tested, about 15% had one in any assay. Unmarked numbers belong to inactive results. Calls of active or inactive are those of the source. No stated cut-off is given here; in the data, active means growth inhibition above about 70%; inactive means the rest.

Key:
[1] = NCI Yeast Anticancer Drug Screen. Data for the rad50 strain (AID 155);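 further: 0% = growth of vehicle-only cultures of the same strain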; settings: S. cerevisiae rad50 strain growth inhibition, hits give high values
Procedure, shortened: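 Cells are treated with compound, grown, and their growth is then scored against vehicle-only cultures of the same repair-deficient yeast strain.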

[2] = NCI Yeast Anticancer Drug Screen. Data for the mec2-1 strain (AID 157); settings: S. cerevisiae mec2-1 strain, hits give high values
Procedure, shortened: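 Yeast mec2-1 mutant treated with compound. Readout: growth inhibition vs vehicle controls.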

[3] = NCI Yeast Anticancer Drug Screen. Data for the sgs1 mgt1 strain (AID 161);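 further: 0% = growth of cultures given vehicle only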; settings: S. cerevisiae sgs1 mgt1 strain, hits give high values
Procedure, shortened: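 Inhibition of yeast growth, normalised to vehicle-treated controls, is reported for a strain bearing genetic alterations in DNA damage repair.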

[4] = NCI Yeast Anticancer Drug Screen. Data for the cln2 rad14 strain (AID 165);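 further: 0% = growth equal to vehicle treated cultures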; settings: S. cerevisiae cln2 rad14 strain, hits give high values
Procedure, shortened: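 cln2 rad14 yeast strain; compound exposure; growth inhibition read vs vehicle controls.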

[5] = NCI Yeast Anticancer Drug Screen. Data for the bub3 strain (AID 167); settings: S. cerevisiae bub3 mutant strain, hits give high values
Procedure, shortened: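 Part of a panel of yeast mutants defective in DNA damage repair or cell cycle regulation. Each strain is grown with compound, and inhibition is calculated relative to solvent-treated cultures.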

[6] = NCI Yeast Anticancer Drug Screen. Data for the mlh1 rad18 strain (AID 175); settings: S. cerevisiae mlh1 rad18 strain growth inhibition, hits give high values
Procedure, shortened: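 Yeast w/ defined DNA-repair lesions; compound exposure; growth vs vehicle controls → % inhibition.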

[7] = at 5.0 µM (retest, dose inferred, filed as 0.5)
[8] = at 50.0 µM (retest, dose inferred, filed as 5.0)

Row | Compound | growth inhibition [1, 7] | growth inhibition [1, 8] | growth inhibition ([1]; at 50.0 µM) | growth inhibition [2, 7] | growth inhibition [2, 8] | growth inhibition ([2]; at 50.0 µM) | growth inhibition [3, 7] | growth inhibition [3, 8] | growth inhibition ([3]; at 50.0 µM) | growth inhibition [4, 7] | growth inhibition [4, 8] | growth inhibition ([4]; at 50.0 µM) | growth inhibition [5, 7] | growth inhibition [5, 8] | growth inhibition ([5]; at 50.0 µM) | growth inhibition [6, 7] | growth inhibition [6, 8] | growth inhibition ([6]; at 50.0 µM)
1 | O=C1C(=O)c2cccc3cccc1c23 | 8% | 79% (active) | 64.2% | 8% | 51% | 30.4% | 3% | 34% | 21.1% | 6% | 50% | -3.15% | 13% | 82% (active) | 13.2% | 1% | 63% | 22.9%
2 | N#Cc1ccc(N=Cc2c([O-])ccc3ccccc23)cc1.[C-]#[O+].[C-]#[O+].[Ir] | 8% | 8% | 82.6% (active) | 1% | 1% | 59.5% | 2% | 2% | 61.8% | 0% | 0% | 50.2% | 1% | 1% | 74.7% (active) | 13% | 13% | 75.8% (active)
3 | [CH3][Sn]([CH3])([Cl])[c]1cc[c]([Sn]([CH3])([CH3])[Cl])cc1 | 26% | 84% (active) | 78% (active) | -1% | 50% | 72.5% (active) | 6% | 80% (active) | 85.5% (active) | 11% | 63% | 77% (active) | 10% | 80% (active) | 81.3% (active) | 20% | 87% (active) | 80.2% (active)
4 | O=C(CBr)Nc1ccccc1Cl | 19% | 99% (active) | 99.3% (active) | -3% | 99% (active) | 99.5% (active) | 40% | 98% (active) | 99.1% (active) | 20% | 99% (active) | 98.5% (active) | 23% | 99% (active) | 99.5% (active) | 18% | 99% (active) | 99.2% (active)
5 | C[C@]12CC/C(=N\NC(=O)c3ccncc3)C[C@@H]1CC[C@@H]1[C@@H]2CC[C@]2(C)[C@@H](O)CC[C@@H]12 | 0% | 52% | 68.9% | 5% | 54% | 29.1% | 13% | 65% | 77.3% (active) | 6% | 8% | 66.8% | 2% | 37% | 35% | 10% | 46% | 59.1%
6 | CN(CCC(N)CC(=O)NC1C=CC(n2ccc(N)nc2=O)OC1C(=O)O)C(=N)N (centres undefined) | 48% | 95% (active) | 91.8% (active) | 86% (active) | 98% (active) | 92.8% (active) and 93.4% (active) | 42% | 90% (active) | 90.9% (active) | 88% (active) | 97% (active) | 90% (active) and 90.2% (active) | 68% | 96% (active) | 91% (active) and 92% (active) | 72% (active) | 97% (active) | 90.6% (active) and 90.7% (active)
7 | O=P1(Oc2ccccc2)C(c2ccccc2)C(c2ccccc2)=NN1c1ccccc1 (centres undefined) | 29% | 29% | 90.7% (active) | 12% | 12% | 91% (active) | 23% | 23% | 89.2% (active) | 23% | 23% | 90.8% (active) | 5% | 5% | 90.1% (active) | 11% | 11% | 89.6% (active)
8 | C[C@H](N)C(=O)N[C@@H]1[C@H]2C(=C(O)C[C@@H](O)[C@@H]2O)C(=O)O[C@]1(C)C(Cl)Cl | 18% | 22% | 17.1% | 7% | 26% | 13.1% | 12% | 25% | 6.6% | 18% | 53% | 44.9% | 7% | 26% | 30.9% | 6% | 25% | 27.4%
9 | C/C1=C\[C@@H](O)C(=O)/C=C/C=C\c2csc(n2)[C@@H](C)NC(=O)C[C@@]2(CC1)S(=O)SC(=O)[C@]2(C)O (some centres undefined) | 92% (active) | 98% (active) | 91.6% (active) | 98% (active) | 99% (active) | 92.5% (active) | 90% (active) | 98% (active) | 92.2% (active) | 97% (active) | 98% (active) | 89.2% (active) | 94% (active) | 98% (active) | 90.3% (active) | 96% (active) | 98% (active) | 85% (active)
10 | S=P(Nc1ccccc1)(Nc1ccccc1)Oc1ccccc1 | 2% | 98% (active) | 99% (active) | -4% | 98% (active) | 99% (active) | -4% | 98% (active) | 99.2% (active) | -4% | 97% (active) | 98.7% (active) | 9% | 97% (active) | 98.7% (active) | 7% | 97% (active) | 97.5% (active)
11 | O=C(O)C1C2c3cccc4cccc(c34)C12 (centres undefined) | -139% | 88% (active) | 44.8% | -50% | 72% (active) | 87.6% (active) | -56% | 74% (active) | 40.4% | -41% | 78% (active) | 85.3% (active) | -59% | 86% (active) | 93.2% (active) | -112% | 81% (active) | 83.8% (active)
12 | CCC[CH2][Sn]1([CH2]CCC)[O]C(=O)c2cccc(C)c2[O]1 | 86% (active) | 96% (active) | 96.7% (active) | 89% (active) | 98% (active) | 97.7% (active) | 88% (active) | 94% (active) | 96.3% (active) | 86% (active) | 97% (active) | 93.3% (active) | 88% (active) | 97% (active) | 95.9% (active) | 87% (active) | 95% (active) | 98.2% (active)
13 | COc1cc(N(CCCl)CCCl)ccc1C=Nc1cccc(Cl)c1 | 5% | 45% | 84% (active) | -6% | 51% | 62.6% | 1% | 7% | 94% (active) | 0% | 20% | 81.6% (active) | 0% | 14% | 87% (active) | 17% | 87% (active) | 94.2% (active)
14 | O=[N+]([O-])c1ccc(O)c(CCl)c1 | 6% | 41% | 16.5% | -1% | 22% | 1.6% | 0% | 36% | 20.9% | 0% | 5% | -4.15% | 3% | 18% | 8.65% | 4% | 59% | 76.2% (active)
15 | COc1c(O)c2c(c3cc(C(=O)N4CCc5c4c(O)c(OC)c4[nH]c(C(=O)N6CC7CC78C6=CC(=O)c6[nH]cc(C)c68)cc54)[nH]c13)CCN2C(N)=O (centres undefined) | 97% (active) | 97% (active) | 89.8% (active) | 98% (active) | 98% (active) | 93% (active) | 96% (active) | 96% (active) | 90.5% (active) | 95% (active) | 95% (active) | 89% (active) | 94% (active) | 96% (active) | 91% (active) | 98% (active) | 97% (active) | 89.5% (active)
16 | NCCBr | 0% | -26% | -8.5% and -19.5% | -1% | 1% | -7.65% and -21.2% | -3% | -4% | 6.55% and -5.6% | 3% | -3% | -23.7% and -8.9% | -25% | -6% | -0.55% and 1.2% | 4% | -2% | 2.25% and -0.05%
17 | C/C=C(\C)C(=O)OC1C(C)=C2C(C1OC(=O)CCCCC)C(C)(OC(C)=O)CC(OC(=O)CCC)C1(O)C2OC(=O)C1(C)O (centres undefined) | 26% | 85% (active) | 77.6% (active) | 15% | 86% (active) | 83.5% (active) | 20% | 91% (active) | 74.8% (active) | 34% | 95% (active) | 82.6% (active) | 17% | 92% (active) | 73.4% (active) | 34% | 87% (active) | 67.6%
18 | CCOC(=O)C(NC(=O)C(Cc1ccc(N(CCCl)CCCl)cc1)NC(C)=O)C(C)C (centres undefined) | -4% | -9% | 17.5% and 11.7% | -1% | -1% | 11.3% and -1.25% | -5% | 7% | 37.2% and -1.2% | -1% | -2% | 67.7% and -2.95% | -2% | -2% | 19.1% and -22.9% | -4% | -1% | 18.9% and -0.25%
